Screening results (PubChem)
In the library only some 1.7% were active in any assay of this set; here they are far more common.
LDHA inh: qHTS assay for inhibitors of human lactate dehydrogenase; purified LDHA, NADH/diaphorase-resazurin fluorescence; active compounds read low; L-lactate dehydrogenase A chain (Homo sapiens), P00338; activity change, % (values are at about 110 or 230 µM); 0.15% of 480,000 active; in the data active = activity change below about -30%; inconclusive = mostly about -25% to -30%;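 note: plate controls were DMSO wells for no effect and wells without enzyme for full effect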
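Enzyme activity of human lactate dehydrogenase 5 (2 nM; 0.06 mM NADH, 0.2 mM pyruvate, 5 min, RT) is measured via a resazurin/diaphorase fluorescence readout of residual NADH.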
IDH1 R132H inh: qHTS for Inhibitors of mutant isocitrate dehydrogenase 1 (IDH1): qHTS. Isocitrate dehydrogenase [NADP] cytoplasmic (Homo sapiens), O75874. IDH1-R132H enzyme, NADPH consumption, diaphorase/resazurin fluorescence. Potency, µM (top dose mostly 76.6 µM), without a hit: at the highest dose activity change, negative = inhibition, hits mostly inhibitors. 0.093% of 390,000 active; note: potency is the fitted concentration of half-maximal effect; % is set by controls: 0 for no effect and ±100 for the full control effect; nearly all actives have a fitted effect of over 65% in size
Target sequence (O75874 whole entry R132H, stated change not applied): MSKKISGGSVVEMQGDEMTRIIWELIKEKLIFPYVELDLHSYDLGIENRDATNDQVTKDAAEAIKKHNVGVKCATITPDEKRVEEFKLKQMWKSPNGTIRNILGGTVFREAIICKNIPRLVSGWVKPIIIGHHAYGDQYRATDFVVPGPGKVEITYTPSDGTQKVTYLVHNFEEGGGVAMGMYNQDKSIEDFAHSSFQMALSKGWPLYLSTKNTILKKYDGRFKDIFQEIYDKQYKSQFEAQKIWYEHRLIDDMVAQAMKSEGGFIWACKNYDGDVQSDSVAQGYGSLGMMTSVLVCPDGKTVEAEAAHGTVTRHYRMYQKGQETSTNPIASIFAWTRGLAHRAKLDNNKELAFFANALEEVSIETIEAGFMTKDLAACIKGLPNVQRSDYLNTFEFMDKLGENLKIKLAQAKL
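IDH1-R132H (0.5 ug/mL dispensed) in pH 7.5 Tris buffer was preincubated 30 min with compound, then given a substrate mix of 0.016 mM NADPH and 2 mM alpha-KG for 80 min at room temperature; remaining NADPH was read by diaphorase/resazurin fluorescence.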
PTHR1 agonist: qHTS for PTHR1 Agonists: Primary Screen; Parathyroid hormone/parathyroid hormone-related peptide receptor (Homo sapiens), Q03431; Potency, µM (titrated, usually from 115 µM), without a hit: at the top dose activation, hits mostly activators; AID 743266, 2014; 0.075% of 410,000 active; HEK293 GP2 PTHR1 cells, GloSensor cAMP luminescence, 1 h; note: potency is the fitted concentration of half-maximal effect; nearly all actives have a fitted effect of over 55% in size
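HEK-293-derived GP2 cells expressing PTHR1 and a GloSensor cAMP reporter, 3,000/well, plated overnight, given luciferin plus IBMX (each 0.5 mM as added) for 1 h at 37 °C, then compound for 1 h at 37 °C. Luminescence was read after 15 min at room temperature.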
GLP1R ag: qHTS of GLP-1 Receptor Agonists. Glucagon-like peptide 1 receptor (Homo sapiens), P43220. 0.007% of 380,000 active. Potency, µM (top dose mostly 45.6 µM), for the others: top-dose activation, hits mostly activators. HEK293 GLP-1R CRE-luciferase, luminescence, 4-6 h; cells express a hypersensitive GLP-1R form; note: potency is the fitted concentration of half-maximal effect; % of control where 0% means no effect
GLP-1R inv ag: qHTS of GLP-1 Receptor Inverse Agonists (Inhibition Mode). Glucagon-like peptide 1 receptor (Homo sapiens), P43220. HEK293 GLP-1R CRE-luciferase, luminescence, 24 h; GLP-1R form is constitutively active. Potency, µM (doses to about 38.3 µM), inactives show top-dose activity change, negative = inhibition, hits mostly inhibitors. 1.6% of 410,000 active; note: potency is the fitted concentration of half-maximal effect; % is set by controls: 0 for no effect and ±100 for the full control effect; nearly all actives have a fitted effect of over 55% in size
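Using stably transfected HEK293 (constitutively active GLP-1R, cAMP-luciferase reporter), compounds were incubated 24 hr and luciferase measured by luminescence.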
GLP1R cytotox: qHTS of GLP-1 Receptor Inverse Agonists: Cytotox Screen; HEK293 cAMP-luciferase reporter cells, luminescence, 24 h; Potency, µM (series often up to 38.3 µM), for the others: at the top dose activity change, negative = inhibition, usual class: inhibitors; 0.13% of 410,000 active; AID 624418, 2012;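 note: loss of luciferase light is scored as toxicity; potency is the fitted concentration of half-maximal effect; % is set by controls: 0 for no effect and ±100 for the full control effect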
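Cells in DMEM/10% Nu serum/1% pen-strep, 1536-well format. Pre-incubated 12 h, dosed with 23 nL compound, incubated a further 24 h. Luciferase detection, 12 min at room temp, luminescence.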
IDH1 autofl: qHTS for Inhibitors of mutant isocitrate dehydrogenase 1 (IDH1): Cherrypicks Autofluorescence Interference; shares compounds with IDH1 R132H inh; Resorufin detection reagent fluorescence interference, cell-free; inhibition of signal, % at 51.2 µM; 750 tested, under 10 active; AID 623980, 2012;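 note: 0% = wells with normal resorufin and full inhibition = wells lacking resorufin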
IDH1 WT: qHTS for Inhibitors of mutant isocitrate dehydrogenase 1 (IDH1): Cherrypicks in WT IDH1 | shares compounds with IDH1 R132H inh | AID 623995, 2012 | 9% of 750 active | WT IDH1 enzyme, NADPH diaphorase/resazurin fluorescence | Potency, µM (series often up to 115 µM), for the others: top-dose activity change, negative = inhibition, hits mostly inhibitors;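 note: potency is the fitted concentration of half-maximal effect; 0% = full WT IDH1 enzyme control and full inhibition = no enzyme wells; nearly all actives have a fitted effect of over 55% in size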
Target sequence (O75874 whole entry, looked up): as the sequence (O75874 whole entry R132H, stated change not applied) above, with H132R counted along it
IDH1 R132H conf: qHTS for Inhibitors of mutant isocitrate dehydrogenase 1 (IDH1): Confirmation of Cherrypicks; shares compounds with IDH1 R132H inh; IDH1 R132H enzyme, NADPH diaphorase/resazurin fluorescence; Potency, µM (titrated, usually from 76.6 µM), without a hit: at the highest dose activity change, negative = inhibition, hits mostly inhibitors; 83% of 750 active; note: potency is the fitted concentration of half-maximal effect; nearly all actives have a fitted effect of over 50% in size
Numbers without * were called inactive; i = inactive; ? = inconclusive; . = no result shown; [ ] = remark or other dose. Unless noted, calls come from the whole dose curve; as a rule, active = well fitted curve in the direction sought with a large enough effect; inconclusive = small, poorly fitted or top-dose-only effect, or another doubt; inactive = no such curve, though single readings can be large; an effect the other way counts as inactive or inconclusive.

SMILES | LDHA inh | IDH1 R132H inh | PTHR1 agonist | GLP1R ag | GLP-1R inv ag | GLP1R cytotox | IDH1 autofl | IDH1 WT | IDH1 R132H conf
CN1CCN(CC(=O)Nc2cccc(C(=O)Nc3cccc(C(F)(F)F)c3)c2)CC1 | -4 | . | . | . | . | . | . | . | .
Cc1ccc(S(=O)(=O)c2nnn3c2nc(NC(C)c2ccccc2)c2sccc23)cc1 (stereo unspecified) | 5 | ? | -58% | . | 29% | -7% | -9 | 2% | 14µM*
COc1cccc(C2c3c(-c4cc(Cl)c(C)cc4O)n[nH]c3C(=O)N2Cc2cccnc2)c1 (stereo unspecified) | -1 | ? | -4%[57.5 µM] | 1% | 2% | ? | -1 | 1% | 16µM*
Cc1c(C=NNc2ccccc2)[nH]c(=O)[nH]c1=O | -9 | 1% | i | 2% | ? | ? | . | . | .
O=C1c2[nH]nc(-c3ccccc3O)c2C(c2cccc(OCc3ccccc3)c2)N1CCCO (stereo unspecified) | -19 | 45µM* | -13% | . | ? | -24% | -11 | ? | 40µM*
Nc1cc(S(=O)(=O)N2CCCCC2)ccc1Oc1ccc(Cl)cc1 | -4 | 3% | -28% | 0% | ? | 0% | . | . | .
Cc1ccc(-n2ncc3c(=O)[nH]c(SCC(=O)N4CCCc5ccccc54)nc32)cc1 | -5 | ? | -22% | 1% | 51% | -4% | -6 | 10% | 28µM*
Cc1cccc(N2CCN(S(=O)(=O)c3ccc4c(c3)C(C(C)C)C(=O)N4)CC2)c1C (stereo unspecified) | 4 | 40µM* | -37% | 3% | ? | -6% | 3 | 6% | 22µM*
CC(C)(C)NC(=O)NC(=O)CN1CCN(Cc2ccccc2)CC1 | -1 | 6% | -40% | -4% | -14% | -5% | . | . | .
Cn1ncc2c(Nc3cccc(Cl)c3)nc(Nc3cccc(Cl)c3)nc21 | -2 | ? | i | 6% | 11µM* | -29% | -19 | ? | 5.6µM*
COC(=O)c1c(-c2ccc(F)cc2)csc1NC(=O)C1CCCO1 (stereo unspecified) | -5 | -1% | -40% | 27% | -24% | -9% | . | . | .
Cc1ccc2c(c1)c1ccc3c(c1n2C)C(=O)C=CC3=O | 7 | 41µM* | -5% | 4% | 9% | -12% | 2 | 60% | 22µM*
CC(=O)NS(=O)(=O)c1ccc(N=c2ssc3c2-c2cc(C)ccc2NC3(C)C)cc1 | -2 | ? | -45% | -2% | ? | -25% | 2 | 4% | 45µM*
Cc1cc(NC(=S)NC(=O)C2CC2)ccc1Br | -4 | 8% | -24% | 0% | ? | ? | . | . | .
CC(C)(C)c1ccc(-c2csc(NNC3=NCCCCC3)n2)cc1 | -11 | ? | -1%[57.5 µM] | 8% | -3% | 0% | . | . | .
COc1ccc(Br)cc1/C=C1\CCc2ccccc2C1=O | 9 | . | . | . | . | . | . | . | .
O=C(Nc1ccccc1I)c1cc2ccccc2oc1=O | 3 | . | . | . | . | . | . | . | .
CCC(NC(=O)C1(C)CC1(Br)Br)c1ccc(C)cc1 (stereo unspecified) | -3 | 0% | i | -3% | ? | -2% | . | . | .
COc1cccc(CN2CCN(C(=O)c3cccc4ccccc34)CC2)c1OC | ? | -1% | -11% | 20% | ? | -14% | . | . | .
Cn1ncc2c(Nc3ccc(Br)cc3)nc(Nc3ccc(Br)cc3)nc21 | -8 | 33µM* | -1% | 0% | ? | -15% | -4 | 4% | 11µM*
Cc1cccc(NC(=O)CSCc2cc(=O)n3oc(C)cc3n2)c1 | 4 | . | . | . | . | . | . | . | .
CN1C=CC2=C(C#N)C(N)C(C#N)(C#N)[C@H](c3ccccc3)[C@H]2C1 (stereo partly specified) | 1 | ? | -17%[57.5 µM] | -20% | 0% | 71% | 2 | 38% | ?
COc1ccc(C(C)=O)cc1COC(=O)C1(c2ccc(Cl)cc2)CCCC1 | -13 | . | . | . | . | . | . | . | .
Cc1c(Cl)cccc1NC(=O)CCN1CCN(Cc2cccc3ccccc23)CC1 | 2 | . | . | . | . | . | . | . | .
COc1cc(OC)c(NC2c3ccccc3C(=O)N2c2cc(C)ccn2)cc1Cl (stereo unspecified) | 2 | -6% | i | -2% | 6% | -11% | . | . | .
CC1CCN(S(=O)(=O)NCc2ccnc(OCc3ccccc3)c2)CC1 | 6 | . | . | . | . | . | . | . | .
